Compound activity deposited in PubChem BioAssay by several laboratories.
AHR activator: activates the human aryl hydrocarbon receptor; P35869; AHR-responsive luciferase reporter cells, luminescence; activation, % at 5 µM; actives 2.5% (n = 320,000); AID 2796; in the data active = activation above about 47%
HSF1 inhib: HSF1 inhibition | activity change, negative = inhibition, % at 7.5 µM (by protocol) | actives 0.77% (n = 300,000) | NIH3T3-HGL HSE-luciferase, MG132-induced, luminescence 8 h; hits give low values;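 active = more than half of replicate wells show activity change below -50%, luminescence cut by over half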;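 note: luciferase reports HSF-1 transcriptional activity via heat shock element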
DAX1 inh: inhibits human nuclear receptor DAX1 | P51843 | actives 0.99% (n = 340,000) | HEK293 Gal4-DAX1 luciferase reporter, luminescence | inhibition, % at 6.75 µM;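 active = inhibition above the mean over all tested compounds plus 3 SD, cut at about 4.2% in these data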;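 note: inhibition shows as a rise in luminescence from relieved DAX1 repression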
Target sequence (P51843 207-470 limits assumed): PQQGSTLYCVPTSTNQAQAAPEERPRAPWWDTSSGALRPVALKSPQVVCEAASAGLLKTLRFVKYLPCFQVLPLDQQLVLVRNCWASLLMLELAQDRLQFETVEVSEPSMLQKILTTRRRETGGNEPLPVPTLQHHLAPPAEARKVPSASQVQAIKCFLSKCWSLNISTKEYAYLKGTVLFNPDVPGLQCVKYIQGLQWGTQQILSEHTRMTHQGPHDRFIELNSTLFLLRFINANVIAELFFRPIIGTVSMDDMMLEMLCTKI
HSF-1 act: increases HSF-1 driven luciferase reporter signal; NIH3T3-HGL HSF-1 luciferase reporter, MG132, 8 h; 100% = twice DMSO control signal; activation, % at 9 µM; actives 1.7% (n = 300,000); AID 504408;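 active = mean replicate activation of at least 50% with a set share of replicates each reaching 50%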
GAA850 FXN act: increases GAA850 frataxin promoter reporter activity; HEK293 lucGAA850 FXN promoter luciferase reporter, 24 h; percent of 10 µM SAHA response; activation, % at 6 µM; actives 0.56% (n = 360,000);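 active = activation above the average of all compounds screened plus 3 SD, cutoff fixed separately per campaign, cut at about 7.5% in these data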
Large screens that a line does not name were inactive. This is a sample that favours compounds with a hit; in the whole collection about 5.4% have one here.

O=C(COc1ccccc1)N/N=C/c1ccc([N+](=O)[O-])o1	none
COc1ccc(-c2cc(C(=O)NCc3ccco3)c3ccccc3n2)cc1	HSF-1 act 86
COc1cc2c(cc1NC(=O)CSc1nc3ccc(C)cc3[nH]1)oc1ccccc12	AHR activator 57, HSF-1 act 74 (no result: DAX1 inh, GAA850 FXN act)
CC[n+]1c(/C=C/c2ccc(OC)c(OC)c2)ccc2ccccc21	DAX1 inh 4.4
COC(=O)c1sc(N)c(C(=O)OC)c1COC(=O)c1c(C)noc1C	none
COc1ccc(C2=NCCn3nc4ccccc4c32)cc1	AHR activator 54 (no result: HSF1 inhib, HSF-1 act)
CCCCn1c(N)c(N(CC(C)C)C(=O)Cc2ccc(S(=O)(=O)N3CCOCC3)s2)c(=O)[nH]c1=O	none (no result: AHR activator, HSF1 inhib, HSF-1 act)
Cc1ccc(N(C(=O)c2csnn2)C(C(=O)NC2CCCCC2)c2cccnc2)cc1 (centres undefined)	none
COc1cccc(-c2cc3nc4c(c(NCC(C)(C)CN(C)C)n3n2)CCCC4)c1	HSF1 inhib inconclusive, DAX1 inh 4.3
CCOC(=O)C1=C(O)/C(=C/c2ccc(OCC(=O)O)c(OCC)c2)SC1=Nc1ccc(OC)cc1	none
Cn1cc(Cl)c(C(=O)OCC(=O)c2ccccc2)n1	none
COc1ccc(Nc2cc(C)nc3ncnn23)cc1Cl	AHR activator 68
COc1ccccc1C(=O)N/N=C/c1c[nH]c2ccccc12	none
COc1ccc(N/C=C2/Sc3ccccc3NC2=O)cc1	AHR activator 55
CCOc1cc(C(=O)N=c2sccn2C)cc(Br)c1OC	AHR activator 55
COc1ccc(OC)c(C(c2c(O)nc(SC)[nH]c2=O)c2c(O)nc(SC)[nH]c2=O)c1	none
O=C(O)c1ccc(/C=N/N2CCN(c3ccccc3)CC2)cc1	DAX1 inh 5.4 (no result: AHR activator)
Clc1ccc(-c2nc3n(n2)Cc2ccccc2-3)cc1	AHR activator 74
CCOC(=O)c1c(C)[nH]c(C(=O)N/N=C/c2cccc(OC)c2)c1C	none
Cc1ccc(O)c(NC(=O)c2cc(-c3ccccc3)on2)c1	DAX1 inh 4.9, HSF-1 act 96
CCN1C(=O)[C@H]2[C@@H](c3ccc(C)cc3)N3C(=O)N(c4cccc(Cl)c4)C(=O)[C@@]3(Cc3ccccc3)[C@H]2C1=O	none
COC(=O)c1cc(S(=O)(=O)N2CCN(c3ccc(C(C)=O)cc3)CC2)cn1C	none
Brc1ccc(CSc2nnc(-c3ccco3)o2)cc1	HSF-1 act 56
Cc1ccccc1-c1nc(-c2ccc(NC(=O)c3cccs3)cc2)no1	AHR activator 57
O=C(O)COCC(=O)Nc1ccc(-n2cnnn2)cc1	none
O=C(c1cc(C2CC2)nc2ccc(Br)cc12)N1N=C(C(F)F)CC1(O)C(F)F (centres undefined)	none
COc1cc(NC(=O)COC(=O)c2ccc(C)c(S(=O)(=O)N3CCCCC3)c2)c(C)cc1[N+](=O)[O-]	HSF-1 act 64
CCOc1ccc(N2C(=O)C(C)CNC2=S)cc1 (centres undefined)	none (no result: AHR activator, HSF1 inhib, HSF-1 act)
Cc1cc(C(=O)NNc2ccc(F)cc2F)no1	DAX1 inh 7.6
Cc1cccc(NC(=O)c2cnc3sccn3c2=O)c1	AHR activator 68
COc1ccc(C(=O)NC2CCCc3c2cnn3-c2cccc(C)c2C)o1 (centres undefined)	none
O=C(CC1NCCc2ccccc21)Nc1ccc(Cl)cc1 (centres undefined)	AHR activator 75
Nn1c(SCC(=O)Nc2nccs2)nnc1-c1cccnc1	none (no result: HSF1 inhib, HSF-1 act)
O=C(O)Cc1sc(N/N=C\c2ccccc2)nc1-c1ccccc1	AHR activator 75, HSF-1 act 60
CC1CCc2sc(C(=O)NCCCn3ccnc3)cc2C1 (centres undefined)	AHR activator 51
COc1ccc2c(c1)CC/C(=C\c1ccc(C)o1)C2=O	DAX1 inh 4.9
Oc1[nH]c2ccccc2c1N=NC(=S)N1CCOCC1	HSF-1 act 87
CC(CCCCC(=O)Nc1ccc(C(F)(F)F)cc1)NCCc1cnc[nH]1 (centres undefined)	none (no result: DAX1 inh, GAA850 FXN act)
Cc1cccc(Cl)c1OCCCCn1ccnc1	AHR activator 57
c1ccc(-c2nn[nH]n2)nc1	HSF1 inhib -59
COc1cc2c(cc1NCc1ccccn1)oc1ccccc12	AHR activator 62.7
CCCCn1nnc(NC(=S)NC(=O)c2ccc(OCC)c([N+](=O)[O-])c2)n1	none
CCc1ccc2[nH]c(C(=O)Nc3ccc4c(c3)OCO4)cc2c1	AHR activator 72
CC1=NN(c2ccc(F)cc2)C(=O)C1C(c1cccc(O)c1)c1c(C)[nH]n(-c2ccc(F)cc2)c1=O (centres undefined)	none
CCCSc1nnc(NC(=O)c2ccco2)s1	DAX1 inh 6.1
COc1ccc(/C=N/NC(=O)c2sccc2C)c2ccccc12	DAX1 inh 6.2
O=C(NCC1CCCO1)C1CC(=O)N(c2ccc(Cl)cc2)C1 (centres undefined)	none
CCOC(=O)C1CCCN(CCC(=O)Nc2cc(C)cc(C)c2)C1 (centres undefined)	none
O=C1CCC2S/C(=C/Nc3ccc(C(F)(F)F)cc3)C(=O)N12 (centres undefined)	HSF1 inhib -65
O=C(N/N=C\c1ccc(Oc2ccccc2)cc1)c1csnn1	DAX1 inh 5.4
CCN(c1ccccc1)S(=O)(=O)c1cnc[nH]1	HSF1 inhib -70
Clc1ccc(/C=N/Nc2nc(Cl)nc3ccccc23)cc1	AHR activator 65.3
CC(=O)c1ccc(Nc2nc(-c3cccnc3)cs2)cc1	none (no result: AHR activator)
O=C(C1=C[C@H](c2ccc(C(F)(F)F)cc2)C[C@H](OCCCCO)O1)N1CCN(Cc2ccc3c(c2)OCO3)CC1	HSF1 inhib -70
O=C(NCC1CCCC(CNC(=O)Nc2ccc(Cl)cn2)C1)Nc1ccc(Cl)cn1 (centres undefined)	HSF-1 act 56
CCOC(=O)c1c(C)[nH]c(O)c1C=Nc1ccc(Cl)cc1	AHR activator 77
CCOC(=O)C1(C)CCCN(C(=O)c2c(-c3ccccc3)noc2C)C1 (centres undefined)	none (no result: AHR activator, HSF1 inhib, DAX1 inh, HSF-1 act)
O=C(NCc1ccc(C(=O)O)cc1)OCc1ccccc1	HSF1 inhib -54
O=C1CCNc2c(Cl)cc(Cl)cc21	DAX1 inh 5.0
COc1cc(O)cc2occ(-c3ccc(O)cc3)c(=O)c12	none
CCn1c(CSc2nc3ccccc3s2)nnc1SCC(=O)c1ccc(O)cc1O	none
COC(=O)c1ccc(NC(=O)C(=O)c2c[nH]c3ccccc23)cc1	none
CCN(CC)C(=O)C1=C(C)N(CCC2=CCCCC2)C(=O)C(CC(=O)NCCCCc2ccccc2)C1 (centres undefined)	none (no result: AHR activator, HSF1 inhib, HSF-1 act)
COc1cc(OC)cc(-c2c(C#Cc3ccsc3)c3cc(-c4ccc5c(c4)OCO5)ccc3n2C)c1	none (no result: HSF1 inhib, HSF-1 act)
CCNc1nc(NC(C)C)nc(SCCOC(=O)c2ccccc2)n1	none
